From PubChem BioAssay AID1416 (The Scripps Research Institute Molecular Screening Center, 2008)
About 370 (0.17%) of roughly 220,000 compounds were called active. This is one part of a sample in which actives are shown more often than they occur. Unmarked numbers belong to inactive results.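 The calls were made as follows: active = inhibition above the mean inhibition of all tested compounds plus 3 SD, set separately per screening campaign (cut at about 2.9% in these data); inactive = the rest.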

These molecules were tested against Eukaryotic translation initiation factor 2-alpha kinase 3 (Homo sapiens) (UniProt Q9NZJ5) (assay: block of dimerizer-induced PERK translation repression, primary screen, PERK inhibitor project, CHO PERK-DD cells, SEAP luminescence, HTS (AID 1416;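 also: PERK kinase domain activated by AP20187 dimerizer at 100 nM; 0% = DMSO with dimerizer and 100% = rapamycin at 8.4 µM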)). Conditions: CHO PERK-DD fusion, SEAP luminescence translation reporter; at 5.6 µM; active compounds read high.
Chain of Eukaryotic translation initiation factor 2-alpha kinase 3 (Homo sapiens) (Q9NZJ5 whole entry, looked up, the tested form may be a part): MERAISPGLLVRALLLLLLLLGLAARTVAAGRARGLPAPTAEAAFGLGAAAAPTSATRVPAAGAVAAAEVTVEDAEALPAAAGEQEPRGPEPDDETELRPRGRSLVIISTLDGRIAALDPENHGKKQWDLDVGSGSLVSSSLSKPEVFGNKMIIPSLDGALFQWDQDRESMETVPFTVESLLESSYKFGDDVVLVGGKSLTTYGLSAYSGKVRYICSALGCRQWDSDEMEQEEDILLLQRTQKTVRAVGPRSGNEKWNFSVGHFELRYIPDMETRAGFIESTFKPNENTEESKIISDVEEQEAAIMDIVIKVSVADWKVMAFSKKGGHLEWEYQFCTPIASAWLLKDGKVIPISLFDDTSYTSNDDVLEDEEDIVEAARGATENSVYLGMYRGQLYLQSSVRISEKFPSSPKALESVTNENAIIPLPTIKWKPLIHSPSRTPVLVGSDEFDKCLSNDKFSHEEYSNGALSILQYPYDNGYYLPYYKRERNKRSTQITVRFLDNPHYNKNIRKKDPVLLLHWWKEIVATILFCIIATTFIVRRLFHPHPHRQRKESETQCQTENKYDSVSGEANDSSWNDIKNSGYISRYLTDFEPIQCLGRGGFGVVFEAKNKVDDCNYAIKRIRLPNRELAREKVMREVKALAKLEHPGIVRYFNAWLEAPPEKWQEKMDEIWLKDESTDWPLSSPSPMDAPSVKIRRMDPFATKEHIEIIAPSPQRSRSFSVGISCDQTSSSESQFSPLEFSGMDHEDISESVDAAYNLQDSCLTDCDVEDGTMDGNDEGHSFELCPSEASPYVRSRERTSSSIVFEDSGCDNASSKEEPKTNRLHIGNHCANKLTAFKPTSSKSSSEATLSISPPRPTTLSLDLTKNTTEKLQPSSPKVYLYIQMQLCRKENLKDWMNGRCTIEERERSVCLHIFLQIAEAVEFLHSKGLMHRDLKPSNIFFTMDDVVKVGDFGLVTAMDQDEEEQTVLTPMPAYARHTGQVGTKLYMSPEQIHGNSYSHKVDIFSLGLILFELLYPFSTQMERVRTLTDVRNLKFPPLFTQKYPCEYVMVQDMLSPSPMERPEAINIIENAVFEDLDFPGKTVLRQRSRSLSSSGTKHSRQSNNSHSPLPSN
With `CC(=O)c1ccc(NC(=O)CSC(=S)N2CCCC2)cc1` the inhibition was -0.15%.
With `CCOc1ccc(/C=N/NC(=O)CSc2ccccn2)cc1O` the inhibition was -0.92%.
`O=[N+]([O-])c1ccc2c(c1)C(O)n1nc(-c3ccccc3)nc1S2` (stereo not drawn) showed an inhibition of 1.41%.
`O=C(COc1ccc([N+](=O)[O-])cc1Cl)Nn1cnnc1` was tested, and the inhibition was 0.99%.
With `CSCC[C@H](NC(=O)NCCc1ccc(F)cc1)C(=O)O` the inhibition was 0.4%.
Work on `O=C1CCC(=O)N1c1ccc(NCCc2ccccc2F)c([N+](=O)[O-])c1` yielded an inhibition of -0.58%.
With `O=C(CN1CCc2ccccc21)NC(c1ccccc1)c1ccccc1` the inhibition was -0.59%.
`CCOc1ccc(C(=O)NC(=S)Nc2ccc(N3CCOCC3)c(Cl)c2)cc1[N+](=O)[O-]` gave an inhibition of 1.74%.
`CC1CN(C2CCN(C(=O)COc3ccccc3)CC2)CC(C)O1` (stereo not drawn) was tested, and the inhibition was 0.89%.
Work on `COC(=O)C1=C(C)NC(=O)CC1c1ccccc1OC` (stereo not drawn) yielded an inhibition of 0.25%.
In the case of `CC(C)N1CCC(=NNc2ccc([N+](=O)[O-])cc2S(=O)(=O)N2CCOCC2)CC1`, the inhibition is reported as 1%.
`Cc1c(C=O)n(C)n(-c2ccccc2)c1=O` was tested, and the inhibition was 0.28%.
In the case of `CC1CC(=S)Nc2ccccc2N1Cc1ccccc1` (stereo not drawn), the inhibition is reported as 0.04%.
Molecule `Cc1cc(S(=O)(=O)NC2CCCCC2)ccc1OCC(=O)NCc1cccnc1` has an inhibition of 0.23%.
Work on `CCN(CCCNC(=O)C1CCN(S(=O)(=O)c2cnc[nH]2)CC1)c1ccccc1` yielded an inhibition of -0.73%.
In the case of `C#CCNC(=O)C1=C[C@@H](c2ccccc2)[C@H](CCCO)[C@@H](OCC)O1`, the inhibition is reported as 0.82%.
`CCOCCCNC(=O)C(=O)NCCCOCC` gave an inhibition of 0.9%.
`COc1ccccc1N=C(C)C1=C(O)COC1=O` showed an inhibition of 0.22%.
`CCOC(=O)c1ccc(COC(=O)CCc2nc(-c3ccccc3)c(-c3ccccc3)o2)cc1` gave an inhibition of -0.32%.
With `Cc1ccc(NNC(=O)C2CCC2)cc1C` the inhibition was 0.43%.
Work on `CC(=O)NCC(=O)N(Cc1ccco1)C1(C(=O)NC2CCCC2)CCCCC1` yielded an inhibition of 0.44%.
For `COc1ccccc1Cn1c(C)nnc1-c1cnn(C)c1N`, the inhibition was 0.89%.
For `CC(NS(=O)(=O)c1ccccc1)c1n[nH]c(=S)n1-c1ccccc1` (stereo not drawn), the inhibition was 3.52% (active).
Molecule `CCCn1nnnc1NC(=O)COc1ccc(Cl)cc1C` has an inhibition of -0.15%.
Molecule `COc1ccc2[nH]c3ccc(OC)cc3c2c1` has an inhibition of -0.09%.
For `CCOC(=O)CN1C(=O)N[C@@H](c2ccc(Br)cc2)C(C(C)=O)=C1C`, the inhibition was 0.08%.
`Cc1ccccc1C(=O)Nc1ccc(N2CCCCCC2)cc1` gave an inhibition of -0.25%.
For `Cc1ccc(C2Nc3ccccc3C(=O)N2CCN2CCNC2=O)cc1` (stereo not drawn), the inhibition was 0.32%.
In the case of `CCCS(=O)(=O)N1CCC(CCOc2ccccc2)(C(=O)OCC)CC1`, the inhibition is reported as -0.64%.
`CC(C)CNC(=O)C(=O)Nc1ccc(N(C)C)cc1` showed an inhibition of 0.89%.
`CCOC(=O)Cc1ncccc1C(=O)Nc1ccc(OC(F)(F)F)cc1` gave an inhibition of 0.3%.
`CC(=O)NCc1ccc(S(=O)(=O)NC2CCN(Cc3ccccc3)CC2)cc1` was tested, and the inhibition was 1.04%.
Work on `COc1c(N2CCN(C(=S)Nc3ccccc3F)C(C)C2)c(F)cc2c(=O)c(C(=O)O)cn(C3CC3)c12` (stereo not drawn) yielded an inhibition of 1.87%.
`N#Cc1c(NCCO)ccc([N+](=O)[O-])c1NCCO` was tested, and the inhibition was 3.54% (active).
With `Cc1ccc(OCc2n[nH]c(=S)n2-c2ccc(C)cc2)cc1` the inhibition was 0.51%.
With `Cc1cccc(N2CCN(c3ccc(NC(=O)/C=C\C(=O)O)cc3)CC2)c1` the inhibition was 0.1%.
With `CCCCc1nnc(NC(=O)CSc2nc(N)cc(=O)[nH]2)s1` the inhibition was 0.08%.
With `Cc1cc(/C=N/NC(=O)CC2(C)OCCO2)c(C)n1-c1ccc(Cl)c(Cl)c1` the inhibition was -0.35%.
In the case of `CC(C)N(C(=O)CSc1nc(COc2ccccc2)nc2ccccc12)C(C)C`, the inhibition is reported as 0.48%.
For `CCOC(=O)Cc1cc(=O)[nH]c(=O)[nH]1`, the inhibition was 1.51%.
`O=C(Nc1ccc2cn[nH]c2c1)c1ccc(S(=O)(=O)N2CCOCC2)cc1` gave an inhibition of 1.2%.
`CCOCCn1c(-c2ccccc2)nc2ccccc21` gave an inhibition of -1.39%.
Work on `Cn1c(=O)c2cc(S(=O)(=O)NCCC(=O)Nc3ccc(F)cc3F)ccc2n(C)c1=O` yielded an inhibition of 2.78%.
Work on `CN1CCN(c2ccc(NC(=O)c3ccc4c(c3)[nH]c(=O)n4Cc3ccc(F)cc3)cc2)CC1` yielded an inhibition of 0.51%.
Molecule `Cc1nn(-c2ccccc2)c(-n2cccc2)c1C(=O)O` has an inhibition of 0.88%.
With `COc1cc(C(=O)N2CCN(C/C=C/c3ccccc3)CC2)cc(OC)c1C` the inhibition was -0.57%.
Molecule `COC(=O)[C@H](C)NC(=O)Nc1ccc(OC(F)(F)F)cc1` has an inhibition of -0.1%.
For `O=[N+]([O-])c1ccc2c(c1)C(N1CCOCC1)/C(=C/C1(O)CCCCC1)O2` (stereo not drawn), the inhibition was -1.29%.
`O=C(O)COc1nsnc1N1CCOCC1` was tested, and the inhibition was 2.98% (active).
Work on `Cc1cc(Cl)ccc1OCCCC(=O)NCc1ccccn1` yielded an inhibition of 0.34%.
Work on `O=[N+]([O-])/C(N=Nc1ccccc1)=N\Nc1ccccc1` yielded an inhibition of 0.56%.
For `CCN1CCN(C(=O)CCN2C(=O)c3ccccc3C2=O)CC1`, the inhibition was 1.42%.
`O=C1c2ccccc2C(=O)c2c1cccc2N1CCN(CCO)CC1` was tested, and the inhibition was -0.7%.
`CC(=O)c1cc2c(cc1N)OCO2` was tested, and the inhibition was 4.03% (active).
In the case of `COc1ccc(N2C(=O)C(Cc3ccccc3)NC2=S)cc1` (stereo not drawn), the inhibition is reported as 0.37%.
`COc1cccc(Nc2nnc(SCC(=O)N3CC(=O)Nc4ccccc43)s2)c1` was tested, and the inhibition was 0.32%.
For `CC(C)C[C@H](NC(=O)NCCc1ccc(Cl)cc1)C(=O)O`, the inhibition was 3.16% (active).
`CN(C)/C=C(/C(=O)c1ccc(Cl)c(Cl)c1)c1nnnn1-c1ccccc1` gave an inhibition of 1.85%.
Work on `CCSc1ccccc1C(=O)NCc1ccc(OC)cc1` yielded an inhibition of 0.41%.
`Cc1ccc(Cl)c(NC(=O)CN(C)CC(=O)Nc2ccc(F)c(F)c2F)c1Cl` gave an inhibition of 0.24%.
In the case of `CN(Cc1ccccn1)Cc1nc(-c2ccc(Cl)cc2)no1`, the inhibition is reported as 0.32%.
`O=C(Nc1ccc(Cl)cc1)OCc1cc(-c2ccccc2)on1` was tested, and the inhibition was 0.13%.
For `O=C1C=CC(=O)N1c1ccc(N2CCCCC2)cc1`, the inhibition was 3.21% (active).
